Screening results as filed in PubChem BioAssay.
This is a sample that favours compounds with a hit; in the whole collection about 11% have one here.
Sm TGR block: inhibitors of Schistosoma mansoni thioredoxin glutathione reductase; AID 485364; Q962Y6; Potency, µM (titrated, usually from 114 µM), inactives show at the highest dose activity change, negative = inhibition, most hits filed as inhibitors; purified TGR, DTNB reduction, TNB absorbance 405 nm; 360,000 tested, 3% active; also: % is scaled to controls: 0 for no effect and ±100 for the full control effect; nearly all actives have a fitted effect of over 60% in size
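Kinetic colorimetric format: TGR-catalysed, NADPH-driven DTNB reduction monitored via TNB absorbance. Enzyme dispensed at 20 nM; compound exposure 15 min at room temperature before reaction start.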
NS1 function inh: influenza NS1 inhibition; Potency, µM (doses to about 46.1 µM), without a hit: at the highest dose activity, positive = more growth; 270,000 tested, 0.4% active; AID 2326; calls by dose curve; also: actives are rising curves; nearly all actives have a fitted effect of over 50% in size
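Compounds were scored for reversing the slow growth caused by influenza A NS1 in S. cerevisiae, measured by optical density at 600 nm. Assay medium contained 2% galactose at pH 6.0; NS1-free yeast of the same strain were the positive control.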
Pf growth 96h: P. falciparum growth inhibition at 96 hours; 320,000 tested, 6.9% active; P. falciparum luciferase reporter growth, 96 h; Potency, µM (series often up to 28.7 µM), for the others: at the top dose activity change, negative = inhibition, actives largely listed as inhibitors; also: % is scaled to controls: 0 for no effect and ±100 for the full control effect
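P. falciparum expressing integrated firefly luciferase grown in erythrocytes (2% hematocrit, 0.05% parasitemia final) with compounds for 96 hours at 37 C, 5% CO2. Growth inhibition read as loss of luminescence after adding luciferase detection reagent.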
AMA1 RON2 block: disrupts binding of P. falciparum AMA1 to RON2 | 360,000 tested, 0.2% active | AlphaScreen AMA1-biotinylated RON2 peptide binding | Potency, µM (series often up to 58.2 µM), without a hit: at the highest dose activity change, negative = inhibition, most hits filed as inhibitors;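 also: 0% = vehicle wells and -100% = peptide control; nearly all actives have a fitted effect of over 45% in size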
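AMA1 (3D7) with his tag at 25 nM final met compounds first, then biotinylated RON2 peptide at 25 nM; detection used donor plus acceptor beads, 10 µg/mL apiece, read by AlphaScreen after 30 min at room temperature.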
Pf growth 48h: P. falciparum growth inhibition at 48 hours (one generation) | P. falciparum luciferase growth in erythrocytes, 48 h | Potency, µM (series often up to 28.7 µM), for the others: top-dose activity change, negative = inhibition, actives largely listed as inhibitors | 310,000 tested, 5.9% active | AID 504832; also: % is scaled to controls: 0 for no effect and ±100 for the full control effect
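Cell-based growth assay: transgenic P. falciparum expressing firefly luciferase, cultured in red cells within RPMI 1640 containing 0.5% w/v Albumax, 24 mM bicarbonate and gentamycin. A drop in luciferase activity indicates inhibition.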
* hit, by the source's call; u = inconclusive; x = not tested or not shown; [ ] = remark or other dose. Unless noted, calls follow the shape of the dose curve; as a rule, active = well fitted curve in the direction sought with a large enough effect; inconclusive = small, poorly fitted or top-dose-only effect, or another doubt; inactive = no such curve, though single readings can be large; an effect the other way counts as inactive or inconclusive. Potency is read from the fitted curve at half-maximal effect.

SMILES | Sm TGR block | NS1 function inh | Pf growth 96h | AMA1 RON2 block | Pf growth 48h
COc1ccc(-c2cc(C(=O)N3CCN(c4ncccn4)CC3)c3ccccc3n2)c(OC)c1 | 7% | -57% | 1.9µM* | -5% | u
N#CC(CC(=O)O)=C(c1ccccc1)c1ccccc1 | x | -3% | x | x | x
Cc1cc2[nH]c(=O)c(=O)[nH]c2cc1S(=O)(=O)NC1CCCCC1C (stereo not given) | -15% | 15% | 4.7µM* | 6% | -1%
Cn1ncc(N2CCN(C(=O)c3ccc(Cl)cc3)CC2)c(Cl)c1=O | 0% | 0% | u | 1% | 8%
C=C[C@@]1(C)CCC(/C(C)=C/C=C/C(C)(C)O)C[C@@H]1C(=C)C (stereo not given in full) | x | x | x | -3% | x
Cc1ccc(-n2c(SCC(=O)OC(C)C)nnc2-c2ccncc2)cc1 | -26% | -9% | 20% | 6% | u
COC(=O)Cc1cc(=O)[nH]c(/N=C(\N)Nc2ccc(C(C)C)cc2)n1 | 9% | 2% | 0.83µM* | 59% | 24%
Cc1ccc(-n2nnnc2SCC(=O)c2c(N)n(C3CC3)c(=O)[nH]c2=O)c(C)c1 | -16% | x | 5.9µM* | -12% | 10µM*
COC(=O)CCN1CCN(S(=O)(=O)c2ccccc2Br)CC1 | -2% | x | 105% | u | 13%
CCc1nc2ccc(C(=O)Nc3cccc(NS(C)(=O)=O)c3)cn2c1N(C)Cc1nccn1C | x | x | x | 2% | x
O=C(Nc1ccc(Cc2ccncc2)cc1)C1CCC(N2C(=O)C3CC=CCC3C2=O)CC1 (stereo not given) | 0% | -7% | x | 4% | u
COc1ccc2[nH]cc(C(=O)CN3CCCCC3C)c2c1 (stereo not given) | -13% | u | x | x | -19%
CC(C)(C)NC(=O)CN(CC1CCCO1)C(=O)CNS(=O)(=O)c1ccc(F)cc1 (stereo not given) | -1% | 0% | 24% | 11% | 1%
O=C(c1ccc2ccccc2c1)N1CCN(c2ccc(O)cc2)CC1 | -25% | u | u | -16% | -10%
Cc1cc(SCNC(=O)c2ccccc2)ncn1 | 14µM* | 4% | x | 40% | 10%
Cc1ccc(Cn2nnc3c(=O)[nH]c(C4CCCN(S(=O)(=O)c5ccc(F)cc5)C4)nc32)cc1 (stereo not given) | 5% | 3% | 148% | -6% | u
CCOC(=O)N1CCN(C(=O)C(=O)Nc2ccc3nc4n(c(=O)c3c2)CCCCC4)CC1 | -31% | 9% | -32% | 0% | x
COc1ccc(CN2CCN(C3CCOCC3)CC2CCO)c(C)c1C (stereo not given) | -35% | 0% | u | -3% | -2%
CCc1ccc(NC(=O)C(C)n2nnc3sc(-c4ccccc4)cc3c2=O)cc1 (stereo not given) | 3% | x | x | x | x
Cc1cc(Nc2cccc(O)c2)c2cccc(Br)c2n1 | 2% | x | x | x | x
CNC(=O)c1c(N)sc2c1CCCCC2 | u | -20% | 10µM* | x | x
CCCC(NC(=O)CCl)c1ccccc1 (stereo not given) | 45µM* | 12% | u | -8% | 9.3µM*
Cc1ccc(C(C)C)c(OCc2nn(CC(=O)c3ccc(Cl)cc3)c3[n+]2CCCCC3)c1 | -13% | x | u | 3% | 12µM*
COc1ccc(NC(=O)C2CCC(CNc3c(N4CCC(C)CC4)c(=O)c3=O)CC2)cc1OC (stereo not given) | -2% | 2% | -39% | -5% | x
Cc1cc(NC(=O)c2ccc([N+](=O)[O-])o2)ccc1NC(=O)c1ccco1 | u | x | -35%[1.15 µM] | 3% | 8.3µM*
SMILES | Sm TGR block | NS1 function inh | Pf growth 96h | AMA1 RON2 block | Pf growth 48h
COC(=O)c1ccc(NC(=O)CCN2CCCCC2)cc1 | 7% | -10% | 1.5µM* | -18% | -10%
CC(Oc1ccccc1)C(=O)N=Nc1c(O)[nH]c2ccc(Br)cc12 (stereo not given) | 6% | x | 10% | 3% | 30%
CCC1CCCCN1CCCNC(=O)C1CCC(CNS(=O)(=O)c2c(C)cc(C)cc2C)CC1 (stereo not given) | 0% | -14% | 13% | 25% | u
c1ccc(N2CCN(c3nc(NCc4ccco4)c4ccccc4n3)CC2)cc1 | -28% | 5% | 2.3µM* | -29% | 2.3µM*
Cc1ccc(NC(=O)C(=O)NCCc2c[nH]c3ccccc23)c(C)c1 | 0% | x | 16% | 8% | -23%
CCOc1ccc(-c2nc(CSCC(=O)NC3CCCc4ccccc43)c(C)o2)cc1 (stereo not given) | -9% | 9% | 13µM* | -5% | x
CN1CCN(C(c2ccccc2Cl)c2sc3nc(-c4ccco4)nn3c2O)CC1 (stereo not given) | 20% | x | x | x | x
COc1cccc2cc(C(=O)OCC(=O)N3CC(C)OC(C)C3)c(=O)oc12 (stereo not given) | x | x | x | -6% | x
O=C(C1CCCN(S(=O)(=O)c2cccc3nsnc23)C1)N1CCN(c2ccccc2F)CC1 (stereo not given) | 6% | x | x | x | x
OC(CN1CCN(c2ccccn2)CC1)Cn1c2ccc(Cl)cc2c2cc(Cl)ccc21 (stereo not given) | 23% | -124% | x | -4% | 1.7µM*
C[C@H]1CN([C@@H](C)CO)C(=O)CCCn2cc(nn2)CO[C@@H]1CN(C)S(=O)(=O)c1ccc(C#N)cc1 | x | x | x | -4% | x
CCN(CC)CCN1C(=O)c2ccccc2NC1c1ccc(Br)cc1 (stereo not given) | -6% | x | 13µM* | -11% | 1µM*
CCC(C)Oc1cccc(C(=O)Nc2ccccc2N2CCOCC2)c1 (stereo not given) | 1% | -40% | 2% | -5% | 10µM*
CCOc1ccc(NC(=O)CSc2nc3ccccc3nc2N2CC(C)OC(C)C2)cc1 (stereo not given) | 0% | 21% | 9.3µM* | 28% | u
CC(NC(=O)/C=C/c1ccco1)c1nc2ccccc2n1Cc1ccccc1F (stereo not given) | 35µM* | 11% | 10µM* | 0% | u
CC(=O)c1cccc(NC(=O)CCNC(=O)c2cccc(C)c2)c1 | -2% | 11% | 1% | -3% | 0%
COc1ccc(CCC(=O)Nc2nc(C)c(C(=O)N(C)C)s2)cc1 | -6% | 18% | u | -12% | 7.4µM*
COc1ccc(N(CC(=O)Nc2cc(OC)cc(OC)c2)S(=O)(=O)c2c(C)noc2C)cc1 | -4% | x | x | x | x
CCOC(=O)N1CCN(c2nc(-c3ccccc3)c3cc(C)ccc3n2)CC1 | 2% | -2% | u | 45% | 10µM*
CCCCCc1c(O)nc(SCC(=O)NCC2CCCO2)[nH]c1=O (stereo not given) | -4% | 1% | 0.47µM* | -1% | 4%
CCOC(=O)c1c(C)[nH]c(C(=O)OCC(=O)Nc2cc(C)ccc2OC)c1C | -10% | -1% | 5.9µM* | -9% | -2%
CCC(C)NC(=O)CN1C(=O)c2cccnc2Sc2ccccc21 (stereo not given) | 6% | x | x | x | x
Cc1cccc(-c2nc(CS(=O)CC(=O)N3CCCCC3)c(C)o2)c1 (stereo not given) | 35µM* | -5% | -96% | 9% | x
c1ccc(CNc2nc(N3CCN(Cc4ccccc4)CC3)nc3ccccc23)cc1 | 4% | -64% | u | u | 5.2µM*
COc1cccc(OC)c1C(=O)NC(=S)Nc1ccc2oc(=O)ccc2c1 | -21% | -4% | 1.9µM* | -5%[2.32 µM] | 3.3µM*
CCNC(=S)N/N=C/c1sc(N2CCCCC2)nc1-c1cccs1 | 7% | 21% | 0.17µM* | 51% | 0.26µM*
CCOc1ccc(N(C(C)C(=O)NCCSc2ccc(Cl)cc2)S(C)(=O)=O)cc1 (stereo not given) | -19% | x | x | x | x
O=C(CCS(=O)(=O)c1ccc(Br)s1)Nc1ccccc1Br | -5% | x | 10% | -2% | 18%
Cc1ccc(S(=O)(=O)NCCc2cn3c(C)csc3n2)cc1 | -6% | x | x | x | x
